Data on 27 compounds can be found in the supplement of paper PMC6522484.

Assay [1] has as its system DLD1. The assay can be described thus: cell viability (CellTiter-Glo) relative to plate median (fraction of plate median); higher = more viable cells. The following applies: 5 µM; treatment time 24 h; reporter: 7TFP. In outline: (§1)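 Colorectal cancer cells stably transduced with lentiviral TCF/Wnt firefly luciferase reporters were seeded in 384-well plates and dosed 24 h later with library compounds at a final 5 µM for 24 h. Firefly luciferase or CellTiterGlo luminescence was then read on a Tecan F500 from parallel plates. Signals were normalised per well to the plate median without log transformation, additively in webcellHTS2, and averaged over two independent replicates.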

Assay [2] deals with HCT116. The description is as above. The following applies: 5 µM; treatment time 24 h; reporter: TCF4/Wnt. In a few lines:
as §1

Assay [3] has as its system SW480. The assay is described as above. The following applies: 5 µM; treatment time 24 h; reporter: 7TFP. In outline:
as §1

The subject of assay [4] is DLD1. The assay can be described thus: TCF/Wnt firefly luciferase reporter signal relative to plate median (fraction of plate median); higher = higher Wnt reporter signal. Conditions: 5 µM; treatment time 24 h; reporter: 7TFP. In outline: as §1
For assay [5], the system named is SW480. The assay is described as above. The following applies: 5 µM; treatment time 24 h; reporter: 7TFP. In outline: as §1

Molecules are shown by their SMILES. ± gives the standard deviation of the averaged measurements.

Take `CC(C)[C@@H]1CC[C@@H](C)C[C@H]1OC(=O)c1ccccc1`: the cell viability stood at 1.01 ± 0.025 in assay [1], 1.03 ± 0.057 in assay [2] and 1.06 ± 0.042 in assay [3]. The “TCF/Wnt firefly luciferase reporter signal” value in assay [4] came out at 1.01 ± 0.19; in assay [5], 0.996 ± 0.02.

As for `O=c1cc(-c2ccccc2)oc2cccc(O)c12`, the cell viability in assay [1] was 0.972 ± 0.068; in assay [2], 1.04 ± 0.073; in assay [3], 1.04 ± 0.058. Further, the “TCF/Wnt firefly luciferase reporter signal” value turned out to be 0.98 ± 0.0085 in assay [4] and 1.03 in assay [5].

For the compound `Cc1cc(N)c2ccccc2[n+]1CCCCCCCCCC[n+]1c(C)cc(N)c2ccccc21`, the results for the cell viability in assay [1], in assay [2] and in assay [3] were 0.995 ± 0.092, 0.907 ± 0.042 and 0.989 ± 0.087, respectively. Further, the “TCF/Wnt firefly luciferase reporter signal” value in assay [4] turned out to be 0.751 ± 0.18; in assay [5] it was 0.793 ± 0.11.

Turning to `C[C@H]1CCC/C=C/C(=O)c2c(O)cc(O)cc2CC(=O)O1` [Dehydro-Curvularin], the cell viability in assay [1] is 0.9905 ± 0.005; in assay [2] it was 1.08 ± 0.014; in assay [3], 1.02 ± 0.03. Further, the “TCF/Wnt firefly luciferase reporter signal” value was 1.095 ± 0.0071 in assay [4] and 1 ± 0.07 in assay [5].

On to `O=c1c(O)c(-c2ccccc2)oc2cc(O)ccc12`, for which the cell viability in assay [1] came out at 1 ± 0.05; in assay [2], 1.06 ± 0.057; in assay [3], 1.035 ± 0.0071. For the same compound, the “TCF/Wnt firefly luciferase reporter signal” value amounted to 1.01 ± 0.044 in assay [4] and 0.925 ± 0.1 in assay [5].

On to `CC(NCCc1ccc(O)cc1)C(O)c1ccc(O)cc1` (stereo not given), for which the figures for the cell viability in assay [1], in assay [2] and in assay [3] were 0.914 ± 0.1, 0.929 ± 0.1 and 0.933 ± 0.056, respectively. The “TCF/Wnt firefly luciferase reporter signal” value was 0.981 ± 0.07 in assay [4] and 0.913 ± 0.027 in assay [5].

Turning to `COc1ccc(-c2coc3cc(O)ccc3c2=O)c(O)c1O`, the cell viability in assay [1] was 1.02 ± 0.035; in assay [2] it was 0.993 ± 0.038; in assay [3], 1.03 ± 0.014. Besides, the “TCF/Wnt firefly luciferase reporter signal” value in assay [4] is 1 ± 0.079; in assay [5], 1.09 ± 0.028.

`Cc1cccc(N(C)C(=S)Oc2ccc3ccccc3c2)c1`: the figures for the cell viability in assay [1], in assay [2] and in assay [3] were 1.07 ± 0.028, 1.09 ± 0.099 and 0.987 ± 0.018, respectively. Further, the “TCF/Wnt firefly luciferase reporter signal” value in assay [4] worked out at 0.897 ± 0.07; in assay [5], 0.95 ± 0.04.

As for `Cc1oc(C(C)O)c2c1C(=O)c1c(O)cccc1C2=O` (stereo not given) [Bhimamycin A], the values for the cell viability in assay [1], in assay [2] and in assay [3] were 1.14 ± 0.014, 0.958 ± 0.06 and 1.23 ± 0.13, respectively. The figures for the “TCF/Wnt firefly luciferase reporter signal” value in assay [4] and in assay [5] were 0.9925 ± 0.0092 and 1.07 ± 0.042, respectively.

For the compound `S=c1[nH]cnc2nc[nH]c12`, the cell viability was found to be 0.733 ± 0.044 in assay [1], 0.989 ± 0.1 in assay [2] and 0.932 ± 0.012 in assay [3]. Further, the “TCF/Wnt firefly luciferase reporter signal” value in assay [4] was found to be 1.22; in assay [5], 1.03 ± 0.021.

With `CC(C)[C@@H](C)/C=C/[C@@H](C)[C@H]1CC[C@H]2C3=CCC4CC(=O)CC[C@]4(C)[C@H]3CC[C@]12C` (stereo not given in full), the results for the cell viability in assay [1], in assay [2] and in assay [3] were 0.975 ± 0.078, 1.07 ± 0.05 and 1.08, respectively. The “TCF/Wnt firefly luciferase reporter signal” value was determined as 1.06 ± 0.071 in assay [4] and 1.06 ± 0.021 in assay [5].

In the case of `COc1cc(O)c(C(=O)/C=C/c2ccc(OC)c(O)c2)c(OC)c1`, the cell viability came to 1.06 ± 0.098 in assay [1], 0.975 ± 0.093 in assay [2] and 1.1 ± 0.042 in assay [3]. Also, the “TCF/Wnt firefly luciferase reporter signal” value in assay [4] amounted to 0.975 ± 0.064; in assay [5], 0.8395 ± 0.00071.

Turning to `COc1ccc(-c2cc(=O)c3c(O)c(OC)c(O[C@@H]4O[C@H](CO[C@@H]5O[C@@H](C)[C@H](O)[C@@H](O)[C@H]5O)[C@@H](O)[C@H](O)[C@H]4O)cc3o2)cc1`, the cell viability was 0.933 ± 0.087 in assay [1], 0.951 ± 0.056 in assay [2] and 0.897 ± 0.056 in assay [3]. Also, the “TCF/Wnt firefly luciferase reporter signal” value in assay [4] was found to be 1.07 ± 0.035; in assay [5], 1.08 ± 0.021.

For `COc1ccc(-c2cc(=O)c3c(O)cc(OC)c(OC)c3o2)c(OC)c1`, the figures for the cell viability in assay [1], in assay [2] and in assay [3] were 0.978 ± 0.088, 0.988 ± 0.016 and 1.02 ± 0.064, respectively. Also, the “TCF/Wnt firefly luciferase reporter signal” value is 0.9025 ± 0.005 in assay [4] and 0.896 ± 0.067 in assay [5].

As to `COC(=O)c1c(C)cc(OC(=O)c2c(C)cc(O)c(C=O)c2O)c(C)c1O`, the cell viability was determined as 1.06 ± 0.021 in assay [1], 1.07 ± 0.092 in assay [2] and 1.06 ± 0.064 in assay [3]. Besides, the “TCF/Wnt firefly luciferase reporter signal” value in assay [4] came out at 1 ± 0.14; in assay [5], 1.04 ± 0.028.

Regarding `CC1CCC(NC(=O)N(CCCl)N=O)CC1` (stereo not given), the cell viability amounted to 1.01 ± 0.059 in assay [1], 1.02 ± 0.071 in assay [2] and 1.015 ± 0.0071 in assay [3]. The entries for the “TCF/Wnt firefly luciferase reporter signal” value in assay [4] and in assay [5] were 1.08 ± 0.035 and 1.16 ± 0.028, respectively.

As for `CCCc1nc(C)c2c(O)nc(-c3cc(S(=O)(=O)N4CCN(CC)CC4)ccc3OCC)nn12`, the results for the cell viability in assay [1], in assay [2] and in assay [3] were 0.948 ± 0.022, 1.02 ± 0.061 and 0.9505 ± 0.005, respectively. Moreover, the results for the “TCF/Wnt firefly luciferase reporter signal” value in assay [4] and in assay [5] were 1.05 ± 0.021 and 1.07 ± 0.042, respectively.

As for `NC(N)=O`, the cell viability in assay [1] amounted to 1.03 ± 0.014; in assay [2] it was 0.988 ± 0.088; in assay [3] it was 0.999 ± 0.044. Also, the “TCF/Wnt firefly luciferase reporter signal” value in assay [4] is 0.898 ± 0.0028; in assay [5], 0.934 ± 0.076.

Regarding `O=C1C(O)=C(O)C(=O)C(O)=C1O`, the cell viability in assay [1] was found to be 0.96 ± 0.03; in assay [2], 0.997 ± 0.1; in assay [3], 0.944 ± 0.015. Also, the figures for the “TCF/Wnt firefly luciferase reporter signal” value in assay [4] and in assay [5] were 0.829 ± 0.011 and 0.822 ± 0.056, respectively.

As for `CC1(C)S[C@@H]2[C@H](N3C(=O)[C@@H](c4ccccc4)NC3(C)C)C(=O)N2[C@H]1C(=O)O`, the cell viability in assay [1] amounted to 1.05 ± 0.079; in assay [2] it was 1.055 ± 0.0071; in assay [3], 1.08 ± 0.071. Moreover, the entries for the “TCF/Wnt firefly luciferase reporter signal” value in assay [4] and in assay [5] were 1.15 ± 0.042 and 1.09 ± 0.014, respectively.

As to `CC[C@H]1OC(=O)[C@H](C)[C@@H](O[C@H]2C[C@@](C)(OC)[C@@H](O)[C@H](C)O2)[C@H](C)[C@@H](O[C@@H]2O[C@H](C)C[C@H](N(C)C)[C@H]2O)[C@](C)(O)C[C@@H](C)C(=O)[C@H](C)[C@@H](O)[C@]1(C)O`, the cell viability in assay [1] stood at 1.01 ± 0.05; in assay [2] it was 0.986 ± 0.034; in assay [3] it was 1 ± 0.028. The results for the “TCF/Wnt firefly luciferase reporter signal” value in assay [4] and in assay [5] were 0.924 ± 0.09 and 0.874 ± 0.051, respectively.

`C[C@@H]1O[C@@H](O[C@H]2[C@H](Oc3cc(O)c4c(=O)cc(-c5ccc(O)cc5)oc4c3)O[C@H](CO)[C@@H](O)[C@@H]2O)[C@H](O)[C@H](O)[C@H]1O`: the cell viability in assay [1] was 1.04 ± 0.035; in assay [2], 1.03 ± 0.054; in assay [3], 0.98 ± 0.015. In addition, the “TCF/Wnt firefly luciferase reporter signal” value came to 0.989 ± 0.013 in assay [4] and 1.02 ± 0.079 in assay [5].

For the compound `CC(=O)OC(C)C[N+](C)(C)C` (stereo not given), the results for the cell viability in assay [1], in assay [2] and in assay [3] were 0.968 ± 0.1, 1.03 ± 0.08 and 0.997 ± 0.019, respectively. For the same compound, the “TCF/Wnt firefly luciferase reporter signal” value in assay [4] amounted to 1.01 ± 0.071; in assay [5] it was 1.01 ± 0.021.

For the compound `COc1ccc([C@@H](C)C(=O)c2ccc(O)cc2O)cc1`, the cell viability in assay [1] amounted to 1.04 ± 0.098; in assay [2], 1.09 ± 0.071; in assay [3] it was 1.025 ± 0.0071. Besides, the entries for the “TCF/Wnt firefly luciferase reporter signal” value in assay [4] and in assay [5] were 1.02 ± 0.071 and 1.07 ± 0.1, respectively.

Turning to `CC1=C(/C=C/C(C)=C/C=C/C(C)=C/CO)C(C)(C)CCC1`, the cell viability is 0.974 ± 0.079 in assay [1], 1.15 ± 0.042 in assay [2] and 1.04 ± 0.042 in assay [3]. In addition, the “TCF/Wnt firefly luciferase reporter signal” value is 1.14 ± 0.042 in assay [4] and 1.04 ± 0.057 in assay [5].

Turning to `CO[C@@H]1[C@@H](OC(N)=O)[C@@H](O)[C@H](Oc2ccc3c(O)c(NC(=O)c4ccc(O)c(CC=C(C)C)c4)c(=O)oc3c2C)OC1(C)C`, the cell viability stood at 0.988 ± 0.088 in assay [1], 0.8935 ± 0.005 in assay [2] and 1.004 ± 0.0085 in assay [3]. The “TCF/Wnt firefly luciferase reporter signal” value in assay [4] is 1.27 ± 0.05; in assay [5] it was 1.14.

Consider `CC1CCc2cc(F)cc3c(=O)c(C(=O)O)cn1c23` (stereo not given), for which the results for the cell viability in assay [1], in assay [2] and in assay [3] were 1.05 ± 0.071, 1.05 ± 0.15 and 0.972 ± 0.013, respectively. Moreover, the results for the “TCF/Wnt firefly luciferase reporter signal” value in assay [4] and in assay [5] were 0.953 ± 0.039 and 1.07 ± 0.014, respectively.
